Results reported in the supplement of paper PMC10681739.

These sequences were tested against RUNX1 (UniProt Q01196) (assay: RUNX1 binding intensity (PBM fluorescence), RUNX1 alone (arbitrary fluorescence units); higher = stronger binding). Conditions: RUNX1 concentration 2 nM; ETS1 concentration 0 nM.
Method: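 Cooperative gcPBM on 36-bp genomic probes with neighbouring ETS1 and RUNX1 sites. Recombinant human RUNX1 (2 nM) was incubated alone or with ETS1 (25 nM) and detected with anti-RUNX1 antibody plus Alexa488 secondary. Values are medians over 4 replicate spots; the RUNX1+ETS1 data were normalised to the RUNX1-only data. The probes sit in constant array flanks that are not printed.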
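Wherever RUNX1 binding intensity (PBM fluorescence), RUNX1 alone is given: Full-length recombinant human RUNX1 bound to double-stranded 36-bp genomic probes on a high-density microarray, scored as Alexa488 fluorescence per spot via anti-RUNX1 antibody, median of four replicate spots.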

Sequence of RUNX1 (Q01196 whole entry): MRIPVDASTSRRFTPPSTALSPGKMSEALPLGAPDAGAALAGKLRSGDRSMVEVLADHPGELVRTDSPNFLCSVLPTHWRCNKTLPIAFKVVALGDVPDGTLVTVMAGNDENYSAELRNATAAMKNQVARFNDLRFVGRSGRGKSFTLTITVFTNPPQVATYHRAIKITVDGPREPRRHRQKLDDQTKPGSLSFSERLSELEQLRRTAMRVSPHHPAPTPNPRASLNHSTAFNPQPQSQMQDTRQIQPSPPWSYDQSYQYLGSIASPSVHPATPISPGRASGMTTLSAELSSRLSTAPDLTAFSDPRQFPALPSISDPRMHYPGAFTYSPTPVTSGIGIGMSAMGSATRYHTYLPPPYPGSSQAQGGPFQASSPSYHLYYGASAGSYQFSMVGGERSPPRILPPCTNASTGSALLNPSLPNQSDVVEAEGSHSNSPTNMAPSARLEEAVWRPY

| Sequence | RUNX1 binding intensity |
| --- | --- |
| TACAATTCGCACCGGAACTTGCGGCCCGGCTTCATT | 729 |
| TATGGCGGGCAGGAAGTGCGGGTGCGCGCCTGCGCA | 642 |
| GACCTGCCTTCCGGCCTCCGTCACATGACCGCACAG | 1110 |
| AGCAACAACAAAGGAAGTGGCGGCCGCAGGGGGAGG | 795 |
| TATGTGTTTTAGGCAGGATGTGGGTTTTAGTCTTTC | 840 |
| AGGACCTAACACTCAGGAAGTGGTCAACCTTGCTGC | 897 |
| CCAAAAACCCCAGGAGGATGTGGTGAGGAGGGAAGG | 831 |
| AGGTTGAAAGCACTTCCGCTGCGGCCCCCGTAGGAA | 833 |
| CTCACTCATCTGACTTCCTGCGGTTTACGACAACAG | 11100 |
| TACACTCCCACATCCGCTGCGGCGCAACTCACAACA | 1020 |
| GTATCACTTCCTGTTTTCCTCTGTGGCTTACTGCTG | 1300 |
| CAGCTGCTGACAGGAAAACCACAGTGGAAGGGGAAG | 898 |
| TCAATAAGACAGGATGTTCTCCAACCGCATTAAGCT | 854 |
| GCCGCCTCTTCCTGTGTTGCAAACCACAGGTCCACC | 1570 |
| TTAGATGTGCCTACATCCTGACCTCAAAAACCTCTG | 791 |
| AAAGTTGTATAGTGAGGATGTGGTCAAGAACTCACC | 1010 |
| AATATCCTGTATGTCATGCTTAAAAAGCCACAAAAC | 875 |
| TTTACAGGAAATATCCAGAACAGGTAAACCCACAGA | 796 |
| GCTCAAGTACCGGAAAGGCCCGCAGAAAGAAGGGCA | 748 |
| AGATCAACTTCCACATCCGGTGGTAACAGGGCCCTA | 835 |

| Sequence | RUNX1 binding intensity |
| --- | --- |
| CTACCCTCCCTCTTCCTGTGGTTTCTCAAACATGTC | 2470 |
| TCTTGCCCGGGTCGGAAATGGTGGTCACGAGCGCTT | 772 |
| ACAGGCTGTCTGCTTCCGTCAGCGGTTATTCCCTTG | 882 |
| GCCCGGAAGCGCGACGCTGGAGCTGCGGGGTTACCA | 662 |
| AACCTCCGACTTCCGGCCGCGCAGCGGTGGGCTGAG | 678 |
| GCACTCATTTCCTGTCCCCTGTGGTTTAAAGGTTTT | 1260 |
| TCGCCCGCCGCTTCCTGTCGCGGCGCCGCAGAGGCC | 821 |
| GGACTTCCTGAAGCCAGATCGGTTTACCACAGTCAG | 634 |
| TCAGGGGTGGGAGGAAGTGGTTAGGATCAGCCTGGG | 776 |
| CCCTCCTCTTTCGTTTCCTAACCGCAAATTCCATCA | 58200 |
| GCTGATAAAACAGGATGTGGTAAAGAAGCCGGCCAA | 817 |
| CTCCGCCAGCCACCGGAACTGCGGCCCAGCAAAAAG | 927 |
| ACCCTTCCTGGAGCATTGTCGCAGCAACCACAACAG | 918 |
| TGGCGGGAGAACTTCCCCCTGTGCGGTCGCGACGTG | 738 |
| TGCAGTCGTGAAAAAGGAAGTGGTTAAAGTGGATAC | 836 |
| GGGGGAGTTTTCGGAAGCGCTAACCGCGTTGGGGCC | 860 |
| CCGGTCCTGACCGGAAGCGGTAACCGTCACTCCTTC | 703 |
| AACAGCTTCCGGCACGGGGGCTGTGGTTGTGTTGGA | 790 |
| GAAGGCGGTTCCGGTTCGCGGCGGTTCCCGGGTTTT | 794 |
| ATGGCGGAGCGGAAGTCCCAGCCACAACGCGAAAAG | 782 |

What follows are sequences tested against T1, ETS1 (UniProt P14921) (assay: ETS1 binding intensity (PBM fluorescence) in presence of RUNX1, normalised to ETS1-only experiment (arbitrary fluorescence units); higher = stronger binding). Conditions: ETS1 concentration 1 nM; RUNX1 concentration 25 nM.
T1 sequence: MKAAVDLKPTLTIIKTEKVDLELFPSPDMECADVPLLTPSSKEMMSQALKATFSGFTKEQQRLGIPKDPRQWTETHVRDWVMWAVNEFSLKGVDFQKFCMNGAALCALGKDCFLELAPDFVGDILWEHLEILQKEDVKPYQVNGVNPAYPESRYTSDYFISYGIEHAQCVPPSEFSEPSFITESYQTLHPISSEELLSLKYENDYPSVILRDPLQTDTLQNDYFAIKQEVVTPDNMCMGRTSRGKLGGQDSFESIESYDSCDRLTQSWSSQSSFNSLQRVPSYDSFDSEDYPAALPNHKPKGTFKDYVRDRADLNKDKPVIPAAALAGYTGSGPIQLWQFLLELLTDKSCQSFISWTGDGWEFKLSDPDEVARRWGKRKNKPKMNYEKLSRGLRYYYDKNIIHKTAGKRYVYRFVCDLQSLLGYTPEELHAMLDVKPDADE

| Sequence | ETS1 binding intensity |
| --- | --- |
| TACAATTCGCACCGGAACTTGCGGCCCGGCTTCATT | 4640 |
| TATGGCGGGCAGGAAGTGCGGGTGCGCGCCTGCGCA | 5650 |
| GACCTGCCTTCCGGCCTCCGTCACATGACCGCACAG | 1210 |
| AGCAACAACAAAGGAAGTGGCGGCCGCAGGGGGAGG | 2160 |
| TATGTGTTTTAGGCAGGATGTGGGTTTTAGTCTTTC | 36400 |
| AGGACCTAACACTCAGGAAGTGGTCAACCTTGCTGC | 3710 |
| CCAAAAACCCCAGGAGGATGTGGTGAGGAGGGAAGG | 2590 |
| AGGTTGAAAGCACTTCCGCTGCGGCCCCCGTAGGAA | 3460 |
| CTCACTCATCTGACTTCCTGCGGTTTACGACAACAG | 1970 |
| TACACTCCCACATCCGCTGCGGCGCAACTCACAACA | 1260 |
| GTATCACTTCCTGTTTTCCTCTGTGGCTTACTGCTG | 3330 |
| CAGCTGCTGACAGGAAAACCACAGTGGAAGGGGAAG | 1550 |
| TCAATAAGACAGGATGTTCTCCAACCGCATTAAGCT | 22100 |
| GCCGCCTCTTCCTGTGTTGCAAACCACAGGTCCACC | 2340 |
| TTAGATGTGCCTACATCCTGACCTCAAAAACCTCTG | 767 |
| AAAGTTGTATAGTGAGGATGTGGTCAAGAACTCACC | 4380 |
| AATATCCTGTATGTCATGCTTAAAAAGCCACAAAAC | 1070 |
| TTTACAGGAAATATCCAGAACAGGTAAACCCACAGA | 1630 |
| GCTCAAGTACCGGAAAGGCCCGCAGAAAGAAGGGCA | 1270 |
| AGATCAACTTCCACATCCGGTGGTAACAGGGCCCTA | 5560 |

| Sequence | ETS1 binding intensity |
| --- | --- |
| CTACCCTCCCTCTTCCTGTGGTTTCTCAAACATGTC | 937 |
| TCTTGCCCGGGTCGGAAATGGTGGTCACGAGCGCTT | 1600 |
| ACAGGCTGTCTGCTTCCGTCAGCGGTTATTCCCTTG | 602 |
| GCCCGGAAGCGCGACGCTGGAGCTGCGGGGTTACCA | 887 |
| AACCTCCGACTTCCGGCCGCGCAGCGGTGGGCTGAG | 4280 |
| GCACTCATTTCCTGTCCCCTGTGGTTTAAAGGTTTT | 4620 |
| TCGCCCGCCGCTTCCTGTCGCGGCGCCGCAGAGGCC | 1890 |
| GGACTTCCTGAAGCCAGATCGGTTTACCACAGTCAG | 599 |
| TCAGGGGTGGGAGGAAGTGGTTAGGATCAGCCTGGG | 3120 |
| CCCTCCTCTTTCGTTTCCTAACCGCAAATTCCATCA | 1720 |
| GCTGATAAAACAGGATGTGGTAAAGAAGCCGGCCAA | 18000 |
| CTCCGCCAGCCACCGGAACTGCGGCCCAGCAAAAAG | 2320 |
| ACCCTTCCTGGAGCATTGTCGCAGCAACCACAACAG | 975 |
| TGGCGGGAGAACTTCCCCCTGTGCGGTCGCGACGTG | 533 |
| TGCAGTCGTGAAAAAGGAAGTGGTTAAAGTGGATAC | 9240 |
| GGGGGAGTTTTCGGAAGCGCTAACCGCGTTGGGGCC | 874 |
| CCGGTCCTGACCGGAAGCGGTAACCGTCACTCCTTC | 29000 |
| AACAGCTTCCGGCACGGGGGCTGTGGTTGTGTTGGA | 1130 |
| GAAGGCGGTTCCGGTTCGCGGCGGTTCCCGGGTTTT | 466 |
| ATGGCGGAGCGGAAGTCCCAGCCACAACGCGAAAAG | 5670 |
